In the library only some 2.4% were active in any assay of this set; here they are far more common.
CHRM1 agonist: human M1 muscarinic receptor agonists, primary screen, Fluo-8 calcium fluorescence, CHO-K1 cells, HTS | CHO-K1 hM1, agonist mode; 0% DMSO, 100% acetylcholine EC100 | activation, % at 3 µM | 360,000 compounds, 0.33% hits | AID 588814, 2011;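 active = activation above the run's mean compound activation plus 3 SD, cut at about 16% in these data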;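 also: peak over basal fluorescence ratio within a 140 s kinetic read after compound addition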
Target sequence (P11229 whole entry, looked up): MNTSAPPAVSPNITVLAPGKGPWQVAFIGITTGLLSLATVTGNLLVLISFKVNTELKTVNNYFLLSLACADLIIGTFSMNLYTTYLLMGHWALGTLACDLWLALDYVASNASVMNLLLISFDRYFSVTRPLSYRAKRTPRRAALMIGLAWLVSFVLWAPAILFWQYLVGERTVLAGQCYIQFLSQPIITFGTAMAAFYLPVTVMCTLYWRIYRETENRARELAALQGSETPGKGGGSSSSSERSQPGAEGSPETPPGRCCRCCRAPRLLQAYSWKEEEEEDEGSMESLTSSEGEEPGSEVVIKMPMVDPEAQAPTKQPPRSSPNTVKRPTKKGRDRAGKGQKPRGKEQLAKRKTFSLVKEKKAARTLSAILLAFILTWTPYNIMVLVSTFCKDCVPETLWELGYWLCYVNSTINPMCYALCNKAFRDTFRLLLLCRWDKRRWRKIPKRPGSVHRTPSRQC
M1 PAM parental: nonselective calcium activators in parental CHO-K1 cells, primary screen, counter-screen for M1 PAM project, cell-based, Fluo-8 calcium fluorescence, full deck, 1536-well; ATP EC20; 0% at ATP EC20, 100% at ATP max; activation, % at 3 µM; 360,000 compounds, 0.02% hits; AID 602247, 2012;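 active = activation above the run cutoff, the mean activation of all test compounds plus 3 SD, cut at about 40% in these data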;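 also: peak over basal fluorescence ratio in a 140 s read after ATP addition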
CHO-K1 Ca antag: nonselective inhibitor or artifact in parental CHO-K1 cells | ATP-induced calcium, Fluo-8 fluorescence | inhibition, % at 3 µM | 360,000 compounds, 0.6% hits | AID 602250;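 active = inhibition above a per-plate cutoff, the plate's mean sample inhibition plus 3 SD, cut at about 24% in these data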
M1 ag parental: counter-screen for M1 agonists: effect in parental CHO-K1 cells | activation, % at 3 µM | 360,000 compounds, 0.48% hits | AID 602248, 2012 | Fluo-8 calcium fluorescence; scaled to maximal ATP response, vehicle zero; in the data active = activation above about 15%;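 also: untransfected CHO-K1 host cells lacking M1 receptor as counterscreen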
M1 PAM: human M1 muscarinic receptor positive allosteric modulators, primary screen, CHO-K1 cells, Fluo-8 calcium fluorescence, 1536-well; CHO-K1 hM1, ACh EC20; 0% = ACh EC20, 100% = maximal ACh; activation, % at 3 µM; 360,000 compounds, 0.088% hits; in the data active = activation above about 19%, passing the limit was not always enough
CHRM1 antagonist: human M1 muscarinic receptor antagonists, primary screen, CHO-K1 cells, Fluo-8 calcium fluorescence, 1536-well | Muscarinic acetylcholine receptor M1 (Homo sapiens), P11229 | CHO-K1 hM1, ACh EC80 antagonist | inhibition, % at 3 µM | 360,000 compounds, 1.3% hits | AID 588852, 2011;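 active = percent inhibition above its own plate's cutoff, namely the mean of that plate's compound wells plus 3 SD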;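 also: peak over basal fluorescence ratio during 140 s after agonist addition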
A number is an active result.

How did CSc1ccc(C(=O)N2CCc3ccc(NC(=O)c4ccccn4)cc3C2)cc1 do in these assays?
CHRM1 agonist: inactive; M1 PAM parental: inactive; CHO-K1 Ca antag: inactive; M1 ag parental: inactive; M1 PAM: inactive; CHRM1 antagonist: inactive

How did CC(C)c1ccc(CNc2ccc3c(c2)ncn3C)cc1 do in these assays?
CHRM1 agonist: inactive; M1 PAM parental: inactive; CHO-K1 Ca antag: inactive; M1 ag parental: inactive; M1 PAM: inactive; CHRM1 antagonist: 34

Results for O=C(NC(=S)NNC(=O)[C@H]1C[C@@H]1c1ccccc1)c1ccc(F)cc1 ?
CHRM1 agonist: inactive; M1 PAM parental: inactive; CHO-K1 Ca antag: inactive; M1 ag parental: inactive; M1 PAM: inactive; CHRM1 antagonist: inactive

How did CCCCNC(=O)N1CCc2[nH]c3ccccc3c2C1 do in these assays?
CHRM1 agonist: 19.5; M1 PAM parental: inactive; CHO-K1 Ca antag: inactive; M1 ag parental: inactive; M1 PAM: inactive; CHRM1 antagonist: inactive

Results for CCNC(=S)Nc1ccc(Cl)c([N+](=O)[O-])c1 ?
CHRM1 agonist: inactive; M1 PAM parental: inactive; CHO-K1 Ca antag: inactive; M1 ag parental: inactive; M1 PAM: inactive; CHRM1 antagonist: 36

What do the screens show for `Cc1[nH]nc(-c2ccc(OCc3cnn(-c4ccccc4)c3)cc2O)c1Oc1ccc(F)cc1`?
CHRM1 agonist: inactive; M1 PAM parental: inactive; CHO-K1 Ca antag: inactive; M1 ag parental: inactive; M1 PAM: inactive; CHRM1 antagonist: inactive

Results for O=C(N/N=C/c1ccccc1)c1ccc(N2CCOCC2)c([N+](=O)[O-])c1 ?
CHRM1 agonist: inactive; M1 PAM parental: inactive; CHO-K1 Ca antag: inactive; M1 ag parental: inactive; M1 PAM: inactive; CHRM1 antagonist: inactive

What do the screens show for `O=C(c1ccccc1)N1CCCCC(Cl)C1=O` (configuration not stated)?
CHRM1 agonist: inactive; M1 PAM parental: inactive; CHO-K1 Ca antag: inactive; M1 ag parental: inactive; M1 PAM: inactive; CHRM1 antagonist: inactive

How did CC1CCN(CC(C)OC(=O)c2ccc3c(c2)OCCO3)CC1 (configuration not stated) do in these assays?
CHRM1 agonist: inactive; M1 PAM parental: inactive; CHO-K1 Ca antag: inactive; M1 ag parental: inactive; M1 PAM: inactive; CHRM1 antagonist: 66.6

What do the screens show for `CCOC(=O)C1CCN(c2ncnc3c2oc2ccc(Cl)cc23)CC1`?
CHRM1 agonist: inactive; M1 PAM parental: inactive; CHO-K1 Ca antag: 27; M1 ag parental: inactive; M1 PAM: inactive; CHRM1 antagonist: inactive

How did O=C1N/C(=C/c2cccn2-c2ccccc2)C(=O)N1Cc1ccc(F)cc1 do in these assays?
CHRM1 agonist: inactive; M1 PAM parental: inactive; CHO-K1 Ca antag: inactive; M1 ag parental: inactive; M1 PAM: inactive; CHRM1 antagonist: inactive

Results for CC(=O)c1cccc(S(=O)(=O)N2CCC(C(=O)OC3CCOC3=O)CC2)c1 (configuration not stated) ?
CHRM1 agonist: inactive; M1 PAM parental: inactive; CHO-K1 Ca antag: inactive; M1 ag parental: inactive; M1 PAM: inactive; CHRM1 antagonist: 27

Results for N=c1c(S(=O)(=O)c2ccc(Br)cc2)cc2c(=O)n3ccccc3nc2n1C1CCCC1 ?
CHRM1 agonist: inactive; M1 PAM parental: inactive; CHO-K1 Ca antag: inactive; M1 ag parental: inactive; M1 PAM: inactive; CHRM1 antagonist: inactive

How did COc1ccc(C(=O)NC2CCCc3c2cnn3-c2ccc(C)c(C)c2)c(OC)c1OC (configuration not stated) do in these assays?
CHRM1 agonist: inactive; M1 PAM parental: inactive; CHO-K1 Ca antag: inactive; M1 ag parental: inactive; M1 PAM: inactive; CHRM1 antagonist: inactive

Results for CCCN1CCN(CCCNC(=O)c2ccc3c(c2)NC(=O)c2ccccc2S3)CC1 ?
CHRM1 agonist: inactive; M1 PAM parental: inactive; CHO-K1 Ca antag: inactive; M1 ag parental: inactive; M1 PAM: inactive; CHRM1 antagonist: 42

What do the screens show for `C/C(=N\Nc1ccc(C(F)(F)F)cc1[N+](=O)[O-])C(C)C`?
CHRM1 agonist: inactive; M1 PAM parental: inactive; CHO-K1 Ca antag: inactive; M1 ag parental: inactive; M1 PAM: inactive; CHRM1 antagonist: inactive

Results for Cc1ccc(C2C3=C(CC(C)(C)CC3=O)NC3=C2C(=O)CC(C)(C)C3)o1 ?
CHRM1 agonist: inactive; M1 PAM parental: inactive; CHO-K1 Ca antag: inactive; M1 ag parental: inactive; M1 PAM: inactive; CHRM1 antagonist: inactive

How did O=C(c1cc(=O)[nH]c2ccccc12)N1CCN(S(=O)(=O)c2ccc(Cl)cc2)CC1 do in these assays?
CHRM1 agonist: inactive; M1 PAM parental: inactive; CHO-K1 Ca antag: inactive; M1 ag parental: inactive; M1 PAM: inactive; CHRM1 antagonist: inactive

How did O=C(NC1CCCCCCC1)c1ccccc1-c1ccccc1 do in these assays?
CHRM1 agonist: inactive; M1 PAM parental: inactive; CHO-K1 Ca antag: inactive; M1 ag parental: inactive; M1 PAM: inactive; CHRM1 antagonist: inactive

What do the screens show for `Cc1ccc(C#CC[N+](C)(C)CC#Cc2ccccc2)cc1`?
CHRM1 agonist: inactive; M1 PAM parental: inactive; CHO-K1 Ca antag: inactive; M1 ag parental: inactive; M1 PAM: inactive; CHRM1 antagonist: 29.5

How did Cc1ccc(S(=O)(=O)NNc2ccccc2)cc1 do in these assays?
CHRM1 agonist: inactive; M1 PAM parental: inactive; CHO-K1 Ca antag: inactive; M1 ag parental: inactive; M1 PAM: inactive; CHRM1 antagonist: inactive

Results for CN1CCN(CCn2c(=S)[nH]c3ccccc3c2=O)CC1 ?
CHRM1 agonist: inactive; M1 PAM parental: inactive; CHO-K1 Ca antag: inactive; M1 ag parental: inactive; M1 PAM: inactive; CHRM1 antagonist: inactive

How did COc1ccc(C2c3c(c(C)c(C)oc3=O)Oc3c(C)c(C)oc(=O)c32)cc1 do in these assays?
CHRM1 agonist: inactive; M1 PAM parental: inactive; CHO-K1 Ca antag: inactive; M1 ag parental: inactive; M1 PAM: inactive; CHRM1 antagonist: inactive

How did Cc1ccccc1OCCn1cnc2c(N)ncnc21 do in these assays?
CHRM1 agonist: inactive; M1 PAM parental: inactive; CHO-K1 Ca antag: inactive; M1 ag parental: inactive; M1 PAM: inactive; CHRM1 antagonist: inactive

What do the screens show for `Cc1cccc(OCC(=O)OCC(=O)Nc2sccc2C(N)=O)c1`?
CHRM1 agonist: inactive; M1 PAM parental: inactive; CHO-K1 Ca antag: inactive; M1 ag parental: 20; M1 PAM: inactive; CHRM1 antagonist: inactive

Results for CC1CCN(CCCOc2ccc(OCc3ccccc3)cc2)CC1 ?
CHRM1 agonist: inactive; M1 PAM parental: inactive; CHO-K1 Ca antag: inactive; M1 ag parental: inactive; M1 PAM: inactive; CHRM1 antagonist: 43

What do the screens show for `Cc1cccc(OCC(=O)Nc2ccc(N3CCN(C(=O)c4ccccc4)CC3)cc2)c1C`?
CHRM1 agonist: inactive; M1 PAM parental: inactive; CHO-K1 Ca antag: inactive; M1 ag parental: inactive; M1 PAM: inactive; CHRM1 antagonist: 26.9
